# The supplement of paper PMC13172266
# Structures can show the parent of a compound that is named as a salt.
# Experiments:
# Assay in all cases: cell proliferation relative to vehicle (% of vehicle); higher = less growth inhibition
# Details in all cases: 72 h
# [1] = test system: U2932 TK216-resistant clone 2
# Summary of the method: (§1)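 Growth medium with 10% FBS at 37°C and 5% CO2 was used to culture U2932, an ABC-DLBCL line, in parental form and as two clones rendered resistant to an ETS-targeting agent by repeated exposure over almost a year. These cells received compounds from a 348-member targeted inhibitor library at 500 nM or 50 nM for 72 h, followed by 4 h of MTT, a 25% SDS stop and an absorbance read on a Cytation 3. The percentage of proliferating cells is reported relative to DMSO vehicle.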
# [2] = test system: U2932 TK216-resistant clone 3
# Summary of the method: as §1
# U2932 parental = test system: U2932 parental
# Summary of the method: as §1
SMILES,cell proliferation ([1]; 50 nM),cell proliferation ([1]; 500 nM),cell proliferation ([2]; 50 nM),cell proliferation ([2]; 500 nM),cell proliferation (U2932 parental; 50 nM),cell proliferation (U2932 parental; 500 nM)
CS(=O)(=O)c1cccc(CNc2nc(Nc3ccc4c(c3)CCC(=O)N4)ncc2C(F)(F)F)c1,110,101,103,98.3,90.5,82.6
OCCn1cc(-c2ccc3c(c2)CC/C3=N\O)c(-c2ccncc2)n1,105,106,97,91.9,105,103
COc1cc2nccc(Oc3ccc(NC(=O)C4(C(=O)Nc5ccc(F)cc5)CC4)cc3)c2cc1OC [Cabozantinib malate (XL184)],109,109,102,95.7,109,103
CCCS(=O)(=O)Nc1ccc(F)c(C(=O)c2c[nH]c3ncc(Cl)cc23)c1F,99.4,97.3,106,106,95.1,95.6
Cc1cc(N2CCOCC2)cc2[nH]c(-c3c(NC[C@@H](O)c4cccc(Cl)c4)cc[nH]c3=O)nc12,110,96,100,92.8,102,100
O=C(NC[C@H](O)CO)c1ccncc1Nc1ccc(I)cc1F,91,88.5,95.7,94.7,92.2,89.5
COc1cc2ncnc(Nc3ccc(O)c(Br)c3)c2cc1OC,106,111,96.2,105,98.3,101
CCCCCCCCc1ccc(CCC(N)(CO)CO)cc1 [Fingolimod (FTY720) HCl],99.3,102,99.6,96.1,98.3,94.8
COc1nc(C)cnc1NS(=O)(=O)c1cccnc1-c1ccc(-c2nnco2)cc1 [Zibotentan (ZD4054)],95.1,104,106,102,97.2,95.2
CCOC(=O)C1=C(N)Oc2ccc(Br)cc2C1C(C#N)C(=O)OCC (stereo unspecified),103,95.7,109,100,98.4,97.6
CCc1c2c(nc3ccc(OC(=O)N4CCC(N5CCCCC5)CC4)cc13)-c1cc3c(c(=O)n1C2)COC(=O)[C@]3(O)CC [Irinotecan],,,,,94.3,50.5
CCCCCOC(=O)Nc1nc(=O)n([C@@H]2O[C@H](C)[C@@H](O)[C@H]2O)cc1F [Capecitabine],103,105,104,108,99.9,98.3
CCO[C@@H]1OC(=O)C[C@@H]1NC(=O)[C@@H]1CCCN1C(=O)[C@@H](NC(=O)c1ccc(N)c(Cl)c1)C(C)(C)C,105,105,101,102,95.4,98.2
C=CC(=O)N1CCC[C@@H](n2nc(-c3ccc(Oc4ccccc4)cc3)c3c(N)ncnc32)C1,,,,,76,70.9
CS(=O)(=O)N1CCN(Cc2cc3nc(-c4cccc5[nH]ncc45)nc(N4CCOCC4)c3s2)CC1,,,,,85.4,49.1
O=C(/C=C\n1cnc(-c2cc(C(F)(F)F)cc(C(F)(F)F)c2)n1)NNc1cnccn1,87.7,36.3,58.9,57.6,82.9,44.1
Nc1nc(N)c2nc(-c3cccc(O)c3)c(-c3cccc(O)c3)nc2n1,103,100,110,96.6,99,99.2
CO[C@H]1C[C@@H]2CC[C@@H](C)[C@@](O)(O2)C(=O)C(=O)N2CCCC[C@H]2C(=O)O[C@H]([C@H](C)C[C@@H]2CC[C@@H](OC(=O)C(C)(CO)CO)[C@H](OC)C2)CC(=O)[C@H](C)/C=C(\C)[C@@H](O)[C@@H](OC)C(=O)[C@H](C)C[C@H](C)/C=C/C=C/C=C/1C,68.3,64.8,65,65.1,59.6,58.9
Cc1cn([C@H]2O[C@@H](CO)[C@H](O)[C@H]2F)c(=O)[nH]c1=O [Clevudine],100,103,96.2,103,98.8,96.8
CNc1nc(Nc2cn(C(C)(C)C#N)nc2C)ncc1C(F)(F)F,101,96.4,101,95.2,100,98.2
O=C(Nc1ccc(OC(F)(F)F)cc1)c1sccc1NCc1ccnc2ccccc12,105,101,105,109,100,98.9
O=C(O)CC[C@H]1CC[C@@](c2cc(F)ccc2F)(S(=O)(=O)c2ccc(Cl)cc2)CC1,102,109,105,106,93.5,93.2
NC(=O)Nc1cc(-c2cccc(F)c2)sc1C(=O)N[C@H]1CCCNC1,89.8,13.6,91.8,18.9,83,11.5
Cc1[nH]c2ccccc2c1CCNCc1ccc(/C=C/C(=O)NO)cc1 [Panobinostat (LBH589)],14.9,4.33,12.9,11.5,9.5,0.518
C[C@@H](Oc1cc(-n2cnc3ccc(CN4CCN(C)CC4)cc32)sc1C(N)=O)c1ccccc1C(F)(F)F,8.44,10,5.99,14.8,8,10.6
Cc1cnc(-c2cnc(NCCNc3ccc(C#N)cn3)nc2-c2ccc(Cl)cc2Cl)[nH]1,101,97.6,107,96.8,99.8,95
CCN(CC)CCNC(=O)c1ccc(N)cc1 [Procainamide HCl],,,,,93.9,95.9
